# The full list was thinned out, with hits kept by preference.
# Giardia FBPA inh = inhibitors of Giardia lamblia fructose-1,6-bisphosphate aldolase. purified Giardia FBPA. Potency, µM (doses to about 59.6 µM), usual class: inhibitors. actives 0.71% (n = 290,000); note: nearly all actives have a fitted effect of over 55% in size
# Target sequence (A8B2U2 whole entry, looked up): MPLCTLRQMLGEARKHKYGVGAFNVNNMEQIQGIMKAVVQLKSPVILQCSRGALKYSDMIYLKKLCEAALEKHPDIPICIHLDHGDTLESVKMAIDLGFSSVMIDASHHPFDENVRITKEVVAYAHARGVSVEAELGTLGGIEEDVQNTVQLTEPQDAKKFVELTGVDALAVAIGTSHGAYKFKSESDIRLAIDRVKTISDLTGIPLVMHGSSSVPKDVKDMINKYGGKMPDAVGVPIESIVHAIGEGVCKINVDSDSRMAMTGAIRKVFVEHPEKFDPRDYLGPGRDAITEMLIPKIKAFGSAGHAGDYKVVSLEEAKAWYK
#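 Giardia FBPA (40 nM reagent) was preincubated 10 min at RT with compound (up to 57.5 uM final), then substrate plus GAPDH/TPI/NAD/arsenate coupling system with diaphorase/resazurin was added; resorufin fluorescence (525/598 nm) was read after 20 min.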
# RE007 growth inh = less growth of the S. pombe RE007 Vpr strain | S. pombe RE007 Vpr strain, BacTiter-Glo ATP luminescence, 24 h | Potency, µM (titrated, usually from 92.2 µM), hits mostly inhibitors | actives 0.21% (n = 360,000) | AID 651644; active = well fitted falling curve with a large enough effect; inconclusive = small, poorly fitted or top-dose-only effect; inactive = no such curve, though single readings can be large or run the other way; note: nearly all actives have a fitted effect of over 50% in size
#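 Fission yeast strain RE007, carrying one chromosomally integrated HIV-1 vpr copy, was seeded at OD 0.01 in PMG+AL medium with 23 nL pinned compound. After 24 h at 30 °C and 99% humidity, viability was read by BacTiter-Glo luminescence.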
# LmPK inhibitor = inhibitors of Leishmania mexicana pyruvate kinase; Q27686; purified LmPK, Kinase-Glo ATP luminescence, 1 h; AID 1721; Potency, µM (series often up to 57.5 µM), hits mostly inhibitors; actives 0.37% (n = 290,000)
#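 Kinase-Glo luminescence read after 1 h RT reaction of 0.1 nM LmPK with 0.5 mM PEP and 0.1 mM ADP. Activity scaled between uninhibited and enzyme-free controls.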
# CHX counter = counter-screen hit for Shiga toxin inhibitors, cycloheximide; cell reporter, cycloheximide protein synthesis inhibition counterscreen; max response, %; actives 12% (n = 300,000); AID 2314; in the data active = max response mostly above about 13%, no sharp cut-off; inactive = mostly below about 14%; note: read at 38.3 µM for the half of the compounds with a filed dose
# TbPYK inhibitor = T. brucei pyruvate kinase inhibition; Q57TT1; TbPYK enzyme, Kinase-Glo Plus ATP luminescence, 45 min; Potency, µM (top dose mostly 76.8 µM), hits mostly inhibitors; actives 0.12% (n = 410,000); note: nearly all actives have a fitted effect of over 50% in size
#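 Enzyme and substrate buffer are dispensed first and compound is pin-transferred. ADP at 130 uM final then starts the reaction, which runs 45 min at room temperature. Detection reagent is added for 10 min before luminescence is imaged.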
# Shiga inhibitor = Shiga toxin inhibition. Vero cells, Shiga toxin protein synthesis inhibition reporter. inhibition, % at 38.7 µM. actives 9.2% (n = 290,000). AID 2315; in the data active = inhibition mostly above about 28%, no sharp cut-off; inactive = mostly below about 43%
# Hits are given with their value; n = inactive; u = inconclusive; x = no result given; [ ] = remark or other dose. Unless noted, calls come from the whole dose curve; as a rule, active = well fitted curve in the direction sought with a large enough effect; inconclusive = small, poorly fitted or top-dose-only effect, or another doubt; inactive = no such curve, though single readings can be large; an effect the other way counts as inactive or inconclusive.
SMILES,Giardia FBPA inh,RE007 growth inh,LmPK inhibitor,CHX counter,TbPYK inhibitor,Shiga inhibitor
CCC(=O)C1CCCN(C(=O)CCc2nnc(-c3ccc4c(c3)OCO4)o2)C1 (stereo not drawn),n,n,n,38.3,n,51.5
Cc1ccc2c(c1)c1ncnc(N3CCC4(CC3)OCCO4)c1n2C,n,x,n,33.4,x,63.9
C=CC(=O)Nc1ccc(N(C)c2ccnc(Nc3ccc(N4CCN(C)CC4)cc3)n2)cc1,x,n,x,x,n,x
COc1cc(-c2nc3ccccc3s2)ccc1O,n,n,u,44.8,n,80.5
Cn1c(=O)c2cc(C(=O)NCCCN3CCN(c4ccc(F)cc4)CC3)sc2c2ccccc21,x,x,x,x,n,x
Cc1ccccc1-c1nc2sc3c(c2c(=O)o1)CCC3,n,n,n,n,n,n
N#Cc1c(-c2ccc(Cl)cc2)ccn2nc(C3CCCCC3)nc12,n,n,n,42,n,n
O=C(N/N=C\c1ccccc1O)c1ccccc1O,n,x,x,x,x,x
CN(C)c1ccc(N=Cc2nc(-c3ccccc3)oc2OC(=O)c2ccccc2)cc1,n,u,n,34,n,34
COc1ccc(-c2ccc(CCC(=O)O)o2)cc1,n,n,n,25,u,41
CC(C)c1nc2cc(C(=O)N3CCNC(=O)C3c3cccc(F)c3)ccc2o1 (stereo not drawn),n,n,n,12,n,n
CCn1cc2nc(SCc3ccccc3Cl)n(Cc3ccc(OC)cc3)c(=O)c2n1,x,x,x,x,n,x
O=C(c1ccc2ccccc2n1)N(CCO)Cc1ccccc1,n,n,n,n,n,n
N#CCN1CCN(CC(=O)Nc2ccc(OCc3ccccc3)cc2)CC1,n,n,n,22.9,n,n
S=c1[nH]c2ccc(Cl)cc2[nH]1,n,n,n,n,u,n
O=C(Nc1ccc(C(=O)N2CCCC2)cc1)c1ccccc1Br,x,n,n,10.6,n,n
O=C(O)/C=C/C(=O)Nc1ccc(-c2ccccc2)cc1,n,u,n,45,n,92
CCC(C)NC(=O)c1ccc2c(=O)n3c(nc2c1)CCCCC3 (stereo not drawn),x,x,x,x,n,x
Cc1cccc(OCCCSc2nc3ccccc3[nH]2)c1,n,44.7µM,n,n,n,n
O=c1cnn(-c2ccccc2)c(-c2ccccc2)c1,n,n,n,23,n,62
COC(=O)Cn1ncc(N(C)Cc2ccccc2)c(Cl)c1=O,n,n,n,41,n,72
CC1CCCCC1NC(=O)c1ccc(S(=O)(=O)NCc2ccco2)cc1 (stereo not drawn),n,n,n,40,n,62
O=C(CSc1nc2ccccc2o1)Nc1nc(-c2ccccc2)cs1,n,n,n,72,n,111
CSc1ccc(-c2nc(CSCC(=O)NC3CC3)c(C)o2)cc1,n,n,n,20,n,27
N#Cc1cc(C#N)c(N2CCN(c3cccc(Cl)n3)CC2)nc1N,n,n,n,67.1,n,88.7
SMILES,Giardia FBPA inh,RE007 growth inh,LmPK inhibitor,CHX counter,TbPYK inhibitor,Shiga inhibitor
Cc1ccc(-c2nc3ccccc3c(=O)n2O)cc1,n,u,n,n,n,n
COc1ccc(CNC(=O)c2sc(=O)n(Cc3ccccc3OC)c2C)cc1,x,n[18.4 µM],x,x,n,x
COc1cccc(NC(=O)CSc2nnc(-c3cccc(OC)c3)o2)c1,x,x,x,x,n,x
Cc1nn(CCCC(=O)NCc2ccc(Cl)cc2)c(C)c1[N+](=O)[O-],n,n,n,n,n,n
COC(=O)c1c(C)sc(-c2c(-c3ccc(F)cc3)[nH]c3[nH]c(=O)[nH]c(=O)c23)c1O,x,x,x,x,n,x
Cc1nn(C2CCS(=O)(=O)C2)c2nc(C3CC3)cc(C(=O)Nc3ccc(C(N)=O)cc3)c12 (stereo not drawn),x,n,x,x,n,x
Cc1ccc(C(=O)CCS(=O)(=O)c2ccc(Br)cc2)cc1,n,n,n,n,n,n
CCN(CC)C(=O)Cn1c(=O)n(CC2CCC(C(=O)NC)CC2)c(=O)c2sccc21 (stereo not drawn),x,x,x,x,n,x
O=C(Nc1ccccc1F)N1CCc2ccccc2C1,n,n,n,57,n,84
COc1cccc(/C=C2\NC(=O)NC2=O)c1O,n,n,n,n,n,41
COc1ccc(OC)c(-n2c(-c3cccc(O)c3)n[nH]c2=S)c1,n,n,2µM,n,14µM,n
Nc1c(-c2ccccc2)cnn1-c1ccccc1,n,n,u,44,n,87
Cc1ccc(NC(=O)CN(C)S(=O)(=O)c2cccs2)cc1C,n,n,n,35,n,90
O=C(O)C(=O)/C(=C\c1ccccc1)c1ccc2ccccc2n1,n,n,n,34,n,89
O=S(=O)(c1ccc(NC(=S)Nc2ccc3c(c2)OCO3)cc1)N1CCOCC1,n,x,n,37,n,64
COc1ccc(-c2c(-c3cc(OC)cc(OC)c3)n(C)c3ccc(-c4ccc5[nH]ccc5c4)cc23)cc1,x,n,x,x,n,x
COC(=O)N(C)C[C@H]1OCc2cn(nn2)CCCC(=O)N([C@@H](C)CO)C[C@@H]1C,x,n,x,x,n,x
COc1ccc(-c2nc(C#N)c(NCCc3ccccc3)o2)cc1OC,n,n,n,21.6,n,n
O=C(CO/N=C1\CCCc2nonc21)Nc1ccccc1Cl,n,n,n,n,n,n
Cn1c(NCc2ccccc2)nc2cc(-c3ccccc3)sc2c1=O,x,n,x,x,n,x
Cc1cc(C)n(CCN(C)C(=O)CCc2nnc(-c3ccc4c(c3)OCO4)o2)n1,n,n,n,9.7,n,n
COc1ccc2c(c1)n([O-])c1c([n+]2=O)CCC1,n,n,n,n,n,n
CC(=O)c1cccc(Nc2nc(-c3cccc([N+](=O)[O-])c3)cs2)c1,n,n,n,38,n,103
Cc1ccc(N2C(=O)CC(Sc3nc4ccccc4o3)C2=O)cc1Cl (stereo not drawn),n,10µM,n,n,n,n
NNC(=O)c1ccc(COc2cccc3ccccc23)o1,n,n,n,n,n,n
SMILES,Giardia FBPA inh,RE007 growth inh,LmPK inhibitor,CHX counter,TbPYK inhibitor,Shiga inhibitor
O=C1c2ccc([N+](=O)[O-])cc2NC(c2ccco2)N1/N=C/c1ccco1 (stereo not drawn),n,n,n,15,n,31
CCOC(=O)CNc1nc(Cl)nc(N2CCCCC2)n1,n,n,n,12.3,n,n
CC(CNC(=O)C(=O)NC(C)CCc1ccccc1)Cc1ccccc1 (stereo not drawn),n,n,n,n,n,n
CC(=O)NCCNc1cc(-c2ccccc2CN(C)C)ncn1,n,x,x,x,x,x
CC(=O)Nc1ccc(S(=O)(=O)NNC(=O)c2cccc(Cl)c2)cc1,n,n,n,n,u,n
CCCOC(=O)c1ccc(NC(=O)c2ccoc2C)cc1,n,n,u,41,n,88
COc1ccc2c(c1OC)C(=O)N(c1ccccc1)C2=O,n,n,n,39,n,47
CCOC(=O)CNC(=O)c1ccc2c(c1)OCCO2,n,n,n,46,n,59
Cc1cccc(C(=O)N[C@H](C(=O)OCC(=O)NC(=O)c2cccn2C)C(C)C)c1,n,n,n,32,n,n
CN(Cc1ccccc1)C(=O)CC(=O)N(C)Cc1ccccc1,n,n,n,27.5,n,52.1
Cc1cnc(C)c(Nc2nc(C(N)Cc3ccc(Cl)cc3)cs2)n1 (stereo not drawn),x,n[18.4 µM],x,x,n,x
COc1ccc(C2CC(c3ccccc3)Oc3cc(C)cc(C)c32)cc1 (stereo not drawn),n,x,x,n,x,n
